# Screening results: PubChem BioAssay, The Scripps Research Institute Molecular Screening Center
# ssDAF-12 act: activates DAF-12 receptor from parasite S. stercoralis | HEK293 ssDAF-12/GRIP1 lit1-tk-luc reporter, luminescence; % of 3 µM dafachronic acid response | activation, % at 6.8 µM | hit rate 1% among 370,000 | AID 652126;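 active = activation above the mean over all tested compounds plus 3 SD, cut at about 0.9% in these data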;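 also: 0% = DMSO-only wells and 100% = 3 µM delta7-dafachronic acid wells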
# DAX1 inh-1: NR0B1 (DAX1) inhibition. P51843. HEK293 Gal4-DAX1 luciferase reporter, luminescence. inhibition, % at 6.75 µM. hit rate 0.99% among 340,000. AID 504766;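 active = inhibition above the mean over all tested compounds plus 3 SD, cut at about 4.2% in these data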;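 also: 0% = DAX1-transfected cells with DMSO and 100% = empty-vector control cells with DMSO; inhibition shows as a rise in luminescence from relieved DAX1 repression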
# Target sequence (P51843 207-470 limits assumed): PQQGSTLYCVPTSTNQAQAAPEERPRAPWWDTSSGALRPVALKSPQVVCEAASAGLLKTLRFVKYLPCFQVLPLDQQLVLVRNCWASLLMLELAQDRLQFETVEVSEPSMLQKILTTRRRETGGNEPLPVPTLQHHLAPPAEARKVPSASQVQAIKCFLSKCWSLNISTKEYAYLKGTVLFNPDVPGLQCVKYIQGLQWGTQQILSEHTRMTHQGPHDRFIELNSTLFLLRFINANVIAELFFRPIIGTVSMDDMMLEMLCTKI
# hcDAF-12 act: activators of H. contortus DAF-12 nuclear receptor; activation, % at 6.8 µM; hit rate 1.4% among 370,000; HEK293 hcDAF-12 lit1-tk-luc reporter, luminescence; 0% DMSO, 100% Δ7-dafachronic acid;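 active = activation above the mean of all tested compounds plus 3 SD, cut at about 5.5% in these data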;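 also: 100% = response to 3 µM Δ7-dafachronic acid high control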
# DAX1 inh-2: blocks DAX1 repression of SF-1 activated StAR promoter; inhibition, % at 6.8 µM; hit rate 1.1% among 370,000; HEK293T StAR-luciferase reporter, SF-1/DAX-1 repression relief;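 active = inhibition above the mean over all tested compounds plus 3 SD, cut at about 3.6% in these data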;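 also: 0% = DAX-1 cells with DMSO and 100% = cells lacking DAX-1 with DMSO; higher inhibition means more luminescence from relief of DAX-1 repression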
# hgDAF12 agonist: activates the H. glycines DAF-12 receptor ligand-binding domain; HEK293 GAL4-hgDAF12 UAS-luciferase reporter, agonist luminescence; normalized to butyrate control; activation, % at 6.8 µM; hit rate 1.8% among 370,000;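 active = activation above a cutoff set at the mean of all screened compounds plus 3 SD, cut at about 10% in these data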;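 also: 0% = DMSO wells and 100% = sodium butyrate wells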
# DAX1 inh confirm: confirmation of human DAX1 (NR0B1) inhibitors | shares compounds with DAX1 inh-2 | hit rate 87% among 2,400 | HEK293T StAR-promoter luciferase reporter, SF-1/DAX-1 repression | inhibition, % at 6.8 µM;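 active = inhibition above the average of every tested compound plus 3 SD, cut at about 3.8% in these data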;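 also: 0% = DAX-1 cells with DMSO and 100% = no DAX-1 control cells with DMSO; active compounds raise luminescence by relieving repression of the StAR reporter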
# SF1 AF2mut Luc: counter-screen for DAX1 inhibitors: nonselective inhibitors with SF-1 AF2 mutant | shares compounds with DAX1 inh-2 | hit rate 78% among 2,400 | HEK293 StAR-luciferase, luminescence | AID 652136 | inhibition, % at 6.8 µM;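 active = inhibition above the mean of all tested compounds plus 3 SD, cut at about 3% in these data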;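 also: 0% = DAX-1 transfected cells with DMSO and 100% = cells without DAX-1 with DMSO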
# * hit, by the source's call; / = no result given. This is a sample that favours compounds with a hit; in the whole collection about 4.1% have one here.
SMILES,ssDAF-12 act,DAX1 inh-1,hcDAF-12 act,DAX1 inh-2,hgDAF12 agonist,DAX1 inh confirm,SF1 AF2mut Luc
COC(=O)C[C@H]1CC[C@@H]2[C@@H](COc3ccc(NC(=O)c4ccccc4)cc3C(=O)N2C)O1,0,/,0,0,3,/,/
Cc1nc2ccc(NC(=O)C3=NN(C)C(=O)CC3)cc2s1,-1,1,1,7.5*,0,2,3.4*
CCOC(=O)c1cccc(NC(=O)CN(C)S(=O)(=O)c2ccc(Br)s2)c1,-2,/,-1,-1,-2,/,/
Cc1cccc(-c2cc3nc4c(c(NCc5ccco5)n3n2)CCCC4)c1,0,2,0,5.0*,12*,5.4*,3.1*
CC(=O)c1sc(NC(=O)c2ccc(Br)o2)nc1C,2.1*,0,3,4.6*,7,4.1*,5.4*
Cc1ccc2nc(-c3cccc(Br)c3)c(Cc3ccccc3C(F)(F)F)n2c1,0,/,0,5.1*,7,4.0*,4.2*
CN1CCN(c2ccc(NC(=O)c3ccc(Br)o3)cc2)CC1,0,1,4,6.2*,12*,8.3*,6.1*
COCCn1c(C)cc(C(=O)CN2C(=O)NC3(CCCCCC3)C2=O)c1C,0,2,2,6.8*,8,4.5*,3
COC(=O)[C@H]1C[C@@]2(O)CN(S(=O)(=O)c3ccc(C)cc3)C[C@@]2(OC(=O)NCc2ccc(OC)c(OC)c2)C[C@H]1C(=O)OC,-1,1,-1,5.5*,1,1,0
O=C(c1ccc2oc(CCCc3ccccc3)nc2c1)N1CCCC1,1.0*,1,5.8*,9.0*,11*,9.5*,6.9*
Cc1nc(-c2cccc(NC(=O)c3ccco3)c2)cs1,-1,0,-2,4.7*,3,2,0
CCCC[C@H]1C2CC(OC(=O)NCc3ccc(Cl)cc3)C(C2)[C@H]2CCCCN21 (stereo partly specified),-1,/,-3,0,8,/,/
COc1cc(-c2cnc3c(NC=O)cc(-c4ccc(C)cc4)cn23)cc(OC)c1OC,0,/,-2,11*,-3,21*,-7
CN(CC(=O)Nc1ccccc1Cl)C(=O)CSc1nc2ccccc2s1,-1,0,1,1,2,/,/
Cc1ccc(C2=CSC3=NCCN23)cc1,1.9*,1,0,0,0,/,/
CCn1c2ccccc2c2cc(NC(=O)N3CCCCC3)ccc21,0,3,3,4.7*,9,10*,5.4*
COC(=O)c1cc2c(c3c4cc(F)ccc4n(S(=O)(=O)c4ccc(C)cc4)c13)C(=O)N(Cc1ccccc1)C2,-1,/,-1,0,-3,/,/
O=C(CN(C(=O)OCC1c2ccccc2-c2ccccc21)[C@@H](Cc1ccccc1)C(=O)O)OCc1ccc(C(=O)NCc2ccccc2)cc1,-1,/,0,0,2,/,/
COc1ccc2c(c1)[C@@H](NC(=O)c1ccncc1)[C@H](C)[C@H]2c1ccccc1,-1,/,0,0,4,/,/
O=C(Nc1ccc(F)cc1)OCc1cn(Cc2ccccc2Cl)nn1,0,/,-1,0,-1,/,/
Cc1ccc(NC(=O)c2ccc3c(c2)OCCO3)nc1,0,-1,1,6.1*,12*,3,1
COCC(=O)N(c1ccc(C(C)(C)C)cc1)C(C(=O)NC(C)(C)C)c1cccnc1 (stereo unspecified),-2,/,-3,/,-3,/,/
Cc1[nH]n(-c2cccc(Cl)c2)c(=O)c1C=NCc1ccco1,1,5.7*,4,5.8*,12*,8.3*,5.1*
COc1ccc2c(c1)CN1CN(CC(C)C)S(=O)(=O)CC21 (stereo unspecified),-1,/,0,-1,0,/,/
O=C(N/N=C/c1cc([N+](=O)[O-])ccc1O)NC12CC3CC(CC(C3)C1)C2,-3,-1,-5,-2,-8,/,/
SMILES,ssDAF-12 act,DAX1 inh-1,hcDAF-12 act,DAX1 inh-2,hgDAF12 agonist,DAX1 inh confirm,SF1 AF2mut Luc
CC1CCCN(c2ccc3nc4ccccc4c(=O)n3n2)C1 (stereo unspecified),0,-2,4,4.7*,11*,7.8*,3.5*
Cc1ccc(NC(=O)c2cc(NC(=O)c3ccco3)ccc2N2CCOCC2)cc1Cl,-1,-1,-2,-1,-4,/,/
COc1cc2ccccc2cc1C(=O)Nc1ccc(C)cn1,0,1,5.7*,5.5*,11*,13*,6.8*
FC(F)(F)c1cccc(-c2cc3nc(NCCCn4ccnc4)ccn3n2)c1,0,/,0,-2,1,/,/
NC(=O)c1c(N)[nH]c(C(=O)c2ccccc2)c1-c1ccc(Br)cc1,-1,/,-3,0,0,/,/
CCCC(=O)N1CCCC(c2nc(-c3cccc(OC)c3)no2)C1 (stereo unspecified),-1,4.7*,4,4.6*,12*,12*,5.7*
